High-throughput results from PubChem BioAssay.
A selection: hits, their analogues and other compounds. The true share with any hit is near 2.3%.
CHO-K1 Ca ag: counter-screen for M1 agonists: effect in parental CHO-K1 cells; actives 0.48% (n = 360,000); Fluo-8 calcium fluorescence; scaled to maximal ATP response, vehicle zero; activation, % at 3 µM; AID 602248, 2012; in the data active = activation above about 15%;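 note: untransfected CHO-K1 host cells lacking M1 receptor as counterscreen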
M1 PAM: human M1 muscarinic receptor positive allosteric modulators, primary screen, CHO-K1 cells, Fluo-8 calcium fluorescence, 1536-well | CHO-K1 hM1, ACh EC20; 0% = ACh EC20, 100% = maximal ACh | activation, % at 3 µM | actives 0.088% (n = 360,000); in the data active = activation above about 19%, passing the limit was not always enough
Target sequence (P11229 whole entry, looked up): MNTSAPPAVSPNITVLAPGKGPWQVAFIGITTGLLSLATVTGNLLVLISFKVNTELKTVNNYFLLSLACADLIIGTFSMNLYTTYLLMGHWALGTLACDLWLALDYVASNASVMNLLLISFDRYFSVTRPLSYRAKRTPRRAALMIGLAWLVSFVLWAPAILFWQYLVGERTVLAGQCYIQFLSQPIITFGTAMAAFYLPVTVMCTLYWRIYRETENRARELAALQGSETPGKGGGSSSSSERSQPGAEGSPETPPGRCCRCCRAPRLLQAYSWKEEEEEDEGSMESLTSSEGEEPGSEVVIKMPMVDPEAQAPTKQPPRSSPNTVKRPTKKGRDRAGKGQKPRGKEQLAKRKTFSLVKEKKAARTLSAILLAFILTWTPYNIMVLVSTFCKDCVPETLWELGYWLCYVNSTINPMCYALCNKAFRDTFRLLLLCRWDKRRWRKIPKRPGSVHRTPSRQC
M1 antag: human M1 muscarinic receptor antagonists, primary screen, CHO-K1 cells, Fluo-8 calcium fluorescence, 1536-well; Muscarinic acetylcholine receptor M1 (Homo sapiens), P11229; CHO-K1 hM1, ACh EC80 antagonist; inhibition, % at 3 µM; actives 1.3% (n = 360,000); AID 588852, 2011;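 active = percent inhibition above its own plate's cutoff, namely the mean of that plate's compound wells plus 3 SD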;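 note: peak over basal fluorescence ratio during 140 s after agonist addition; 0% = ACh EC80 plus DMSO and 100% = DMSO alone without agonist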
CHO-K1 Ca PAM: nonselective calcium activators in parental CHO-K1 cells, primary screen, counter-screen for M1 PAM project, cell-based, Fluo-8 calcium fluorescence, full deck, 1536-well; activation, % at 3 µM; AID 602247, 2012; ATP EC20; 0% at ATP EC20, 100% at ATP max; actives 0.02% (n = 360,000);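 active = activation above the run cutoff, the mean activation of all test compounds plus 3 SD, cut at about 40% in these data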;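 note: peak over basal fluorescence ratio in a 140 s read after ATP addition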
CHO-K1 Ca antag: M1 antagonist counterscreen hit in parental CHO-K1 cells | AID 602250 | inhibition, % at 3 µM | actives 0.6% (n = 360,000) | ATP-induced calcium, Fluo-8 fluorescence;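 active = inhibition above a per-plate cutoff, the plate's mean sample inhibition plus 3 SD, cut at about 24% in these data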;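 note: 0% = DMSO plus EC80 ATP and 100% = DMSO alone without ATP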
CHRM1 agonist: human M1 muscarinic receptor agonists, primary screen, Fluo-8 calcium fluorescence, CHO-K1 cells, HTS. actives 0.33% (n = 360,000). activation, % at 3 µM. CHO-K1 hM1, agonist mode; 0% DMSO, 100% acetylcholine EC100;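 active = activation above the run's mean compound activation plus 3 SD, cut at about 16% in these data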;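 note: peak over basal fluorescence ratio within a 140 s kinetic read after compound addition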
* hit, by the source's call.

SMILES	CHO-K1 Ca ag	M1 PAM	M1 antag	CHO-K1 Ca PAM	CHO-K1 Ca antag	CHRM1 agonist
CCc1nc(N2CCNCC2)c(C#N)c2c1CSC(C)(C)C2	0	-18	47*	-7	7	-6
c1ccc2[nH]c(CCN3CCCCC3)nc2c1	0	2	-3	-4	-6	-6
Cc1ccc(-c2cc(-c3ccc(C)cc3)[n+](-c3ccccc3)c(-c3ccc(C)cc3)c2)cc1	17*	-21	51*	-3	16	6
COC(=O)C1=C(c2ccc(OCc3ccccc3)c(F)c2)C[C@@H]2CC[C@H]1N2C	2	-24	29*	11	-11	-8
O=c1ccc2cc3ccoc3c(O)c2o1	4	4	-2	-20	13	-1
CCC(C)N1C(=O)NC(=O)C2(Cc3c(ccc4ccccc34)N(C)C2)C1=O (stereo unspecified)	5	-15	44*	13	2	3
Cc1ccc(-c2cc(-c3ccccc3)cc(-c3ccccc3)[n+]2-c2ccccc2)cc1	13	-33	78*	-17	30*	-2
Nc1c(C(=O)NCCN2CCOCC2)c2nc3ccccc3nc2n1Cc1ccccc1	16*	6	-8	23	-2	-2
C=CCNC(=S)N1Cc2ccccc2-n2nncc2C1	0	-1	1	-8	7	-3
CC(=NCCO)c1c(O)n(C2CCCCC2)c(=O)[nH]c1=O	0	4	-1	16	-13	-2
O=c1[nH]c(=O)n(CCc2ccccc2)c(O)c1C=NCCCn1ccnc1	0	3	-7	-6	62*	-5
Cc1cccc(CNCCc2c[nH]c3ccccc23)c1	23*	4	3	20	-6	-1
O=C1C2CCN(CC2)[C@@H]1Cc1ccc2ccccc2c1O	1	-17	40*	7	6	-2
NCC(O)c1cc(O)c(O)cc1F (stereo unspecified)	0	14	-31	-4	-3	3
C[C@@H]1CN([C@H](C)CO)C(=O)CCCn2nncc2CO[C@@H]1CN(C)C(=O)Oc1cccc2ccccc12	0	5	-10	-10	4	-3
OC(c1ccncc1)(c1ccc(F)cc1)c1ccc(F)cc1	0	6	-9	9	-1	-7
O=C(COc1ccc(Cl)cc1)N(c1ccccc1Cl)C1CN2CCC1CC2 (stereo unspecified)	2	-25	75*	-12	10	-6
CC(CC(C)(C)N1CC1)=NNC(=O)Nc1cccc2ccccc12	0	16	-27	4	-8	-4
CC(C)CCOP(N)(=O)Oc1ccccc1Cl (stereo unspecified)	-1	4	-12	12	-8	-5
Nc1c(C(=O)NCCc2ccccc2)c2nc3ccccc3nc2n1CCN1CCOCC1	2	3	10	12	5	-5
O=[N+]([O-])c1cccc(CN2CCN(Cc3ccc(Br)cc3)CC2)c1	6	-29	27*	-4	8	-12
Cc1nn(Cc2ccccc2)c(Cl)c1C(=O)O	1	9	-8	19	-12	-3
O=C(Nc1ccncc1)c1cccn(Cc2ccccc2)c1=O	32*	-1	8	-12	11	-12
CCN(CC)c1ccc(CNCCc2ccc(F)cc2)cc1	3	-20	30*	-3	6	-4
O=[N+]([O-])c1cc(Cl)c(Cl)cc1Cl	0	-14	22*	3	-17	-1
SMILES	CHO-K1 Ca ag	M1 PAM	M1 antag	CHO-K1 Ca PAM	CHO-K1 Ca antag	CHRM1 agonist
COc1cccc(C(=O)C2CCCN(Cc3cccc4c3OCO4)C2)c1 (stereo unspecified)	3	-29	65*	5	7	-10
CCCCc1nc(N2CCNCC2)c(C#N)c2c1CSC(C)(C)C2	1	-20	54*	20	-12	-4
COC(=O)[C@@H]1[C@@H](C(=O)OC)C2(c3ccccc3-c3ccccc32)N(c2ccc(Cl)cc2)N1C#N	0	-2	-12	5	26*	-4
O=C(c1ccc(Cl)cc1)C1CCCN(Cc2cccc3cnccc23)C1 (stereo unspecified)	8	-23	70*	16	-8	-3
CCOc1cc2c(cc1OCC)-n1cccc1C(c1ccc(OC)cc1)NC2 (stereo unspecified)	18*	4	-7	14	3	-5
O=C(Nc1ccc(F)cc1)N1CC2CC(C1)c1cccc(=O)n1C2 (stereo unspecified)	0	2	-2	-2	5	-2
O=P(Nc1ccccc1)(Nc1ccccc1)Oc1cccc(Cl)c1	41*	-20	30	5	3	10
COc1ccccc1OCC(=O)N1CCCC(N2CCN(c3ccc(F)cc3)CC2)C1 (stereo unspecified)	1	-3	10	1	1	-4
CN(C(=O)Oc1cccc2ccccc12)C1C=CCC1 (stereo unspecified)	0	2	-14	14	-17	-6
Cc1nn(CC(C)C)c(Cl)c1C(=O)O	0	4	-4	-16	-6	-5
O=C1C2CCCN2C(c2ccccc2)N1c1ccccn1 (stereo unspecified)	0	5	-10	11	-10	-4
CCOC(=O)CC(SP1(=S)OCC2(CC=CCC2)CO1)C(=O)OCC (stereo unspecified)	10	-21	24*	-6	-1	1
C[N+]1(C)C2CCC1CC(OC(=O)C(CO)c1ccccc1)C2 (stereo unspecified)	0	-38	101*	-6	-7	-15
O=[N+]([O-])c1ccc(Cl)c([N+](=O)[O-])c1	0	12	-18	-6	-5	10
CS(=O)(=O)c1ccc(C2=C(CNC(=O)c3ccncc3)[C@H]3CC[C@@H](C2)N3CCOc2ccccc2)cc1	0	-19	29*	-5	-9	-11
CCCC(CCC)C(=O)OC[N+](C)(C)CCOC(=O)C(O)(c1ccccc1)C1CCCC1 (stereo unspecified)	0	-31	99*	3	0	-12
Cc1cc(Oc2cc(NN3CCCCC3)c([N+](=O)[O-])cc2[N+](=O)[O-])ccc1[N+](=O)[O-]	0	7	9	-3	-5	3
Fc1ccccc1CNC1CN2CCC1CC2 (stereo unspecified)	0	-20	45*	7	-7	-8
